Experimental findings from ChEMBL document CHEMBL4513216, “Probing the Open Global Health Chemical Diversity Library for Multistage-Active Starting Points for Next-Generation Antimalarials” (ACS Infect Dis, 2020) are described below.

SMILES strings stand for the structures. In all, about 69,000 compounds went through this assay and about 8,600 (12%) showed an effect of 50% or more. Many of the other results were omitted from the sample, so strong results are more common in it than they were.

For this experiment, the system named is Plasmodium berghei. Nature of the experiment: Screen against P. berghei liver stage (PbLuc), transformed with Luciferase, at 10uM. Type of experiment: functional, HepG2. The settings on record: tested at 10 uM.
Turning to `O=c1[nH]cnc2c1CCN(S(=O)(=O)c1ccc(Cl)cc1)C2`, the INHIBITION is given as 36.2%.

Take `O=C1COC2(CCN(c3ncccn3)CC2)CN1`: the INHIBITION turned out to be 70%.

As for `COc1ccc(NC(C)C(=O)N2CCN(c3ncccn3)CC2)cn1` (stereo not given), the INHIBITION came out at 29.2%.

Take `CNC(=O)[C@H]1C[C@@H]2CN(S(=O)(=O)c3ccccc3)C[C@@H]2N1C`: the INHIBITION turned out to be 30.1%.

For `NC(=O)c1ccc(NC(=O)N2CCN(c3cccs3)CC2)c(F)c1`, the INHIBITION is 44.3%.

Regarding `CC[C@H](C)[C@H](NC(=O)Cn1ccc2ccc(F)cc21)C(=O)OC`, the INHIBITION was determined as -24.6%.

With `CNC(=O)c1cc2c(nc1NCC1CC1)CCN(c1ccncn1)CC2`, the INHIBITION is on record as 32.4%.

For `COc1ccc(CN2CCn3cccc3C2C)cc1F` (stereo not given), the INHIBITION was 59.4%.

On to `N#CC1(C(=O)N2Cc3cc(-c4cc[nH]n4)ccc3C2c2cnco2)CC1` (stereo not given), for which the INHIBITION is given as -18.3%.

For `CCO[C@H]1CN(C(=O)c2ccc3c(c2)OCO3)[C@@H]2COC[C@H]12`, the INHIBITION was determined as 57.9%.

For `CC(C)Oc1ncnc2c1CCN(Cc1ccco1)CC2`, the INHIBITION turned out to be 50.7%.

Take `N#Cc1ccc(F)c(CN2CCNC(=O)C2c2cccs2)c1` (stereo not given): the INHIBITION stood at 23.1%.

As to `Cc1ccnc(CC(C)N(C)Cc2ccc3c(c2)OCCO3)c1` (stereo not given), the INHIBITION came to 8.11%.

Take `CC(OCC1CC1)C(=O)Nc1nccn1Cc1ccccc1` (stereo not given): the INHIBITION is on record as 44.7%.

In the case of `O=C(NCc1ccon1)c1c(F)cc(Br)cc1F`, the INHIBITION was determined as -7.83%.

Turning to `c1cc(-c2nnc(C3(c4ccc5c(c4)OCO5)CCOCC3)o2)ccn1`, the INHIBITION came out at 40.7%.

For `Cc1nccn1CC1CCCN(Cc2ccc(-c3cccnc3)cc2)C1` (stereo not given), the INHIBITION is 66.7%.

Take `CNc1nc2c(s1)C(c1cc(Cl)ccc1F)CC(=O)N2` (stereo not given): the INHIBITION is given as 35.8%.

On to `COc1ccc2c(c1)C(C(=O)N(C)CCc1cnn(C)c1)CC(=O)N2` (stereo not given), for which the INHIBITION is 82.3%.

On to `COc1cc(C(=O)Nc2nc(C)no2)ccc1C`, for which the INHIBITION is given as 63.6%.

Turning to `CCOc1ccc(CNC(=O)N(C)CC(C)(C)O)cc1C`, the INHIBITION turned out to be 62.8%.

Take `O=C([C@@H]1CC[C@@H]2[C@@H](CCN2Cc2cccs2)O1)N1CCCCO1`: the INHIBITION worked out at -75.3%.

Take `CC(C)(C)c1nccc(N2CCCCC2CNS(C)(=O)=O)n1` (stereo not given): the INHIBITION was 16.6%.

As to `Cc1nn(C)cc1C(C)Nc1ncnc2sccc12` (stereo not given), the INHIBITION is on record as 27.5%.

For the compound `Cc1cccc(N2CCN(C(=O)CCc3c(C)noc3Cl)CC2)c1`, the INHIBITION is given as 45.7%.

Regarding `COCCCC(=O)N1CCC(Nc2cccnn2)CC1`, the INHIBITION came out at 31.9%.

Regarding `CS(=O)(=O)N1CCC2(CC1)NCCn1c(-c3ccccc3)cnc12`, the INHIBITION was -0.554%.

As to `COc1ccccc1CN1CCc2c(nc(-c3ccccn3)[nH]c2=O)C1`, the INHIBITION is 25.6%.

Regarding `CCc1ccccc1NCc1nc2[nH]c(C)c(C)c(=O)n2n1`, the INHIBITION was determined as 52.5%.

As to `Cc1cncc(C2CCCN(C(=O)c3cnco3)C2)n1` (stereo not given), the INHIBITION was found to be 39.7%.

Take `CNC(=O)C1Cc2ccccc2CN1C(=O)CC(C)C` (stereo not given): the INHIBITION is listed as -47%.

On to `CCCOC(=O)NCCC1CN(c2cnn(C)c(=O)c2)CCO1` (stereo not given), for which the INHIBITION was 45.3%.

In the case of `Cc1cc(C)n(C2CCN(S(C)(=O)=O)CC2)n1`, the INHIBITION came out at -0.232%.

With `CNC(=O)CN1CCOCC2(CCCN(Cc3ccsc3)C2)C1` (stereo not given), the INHIBITION is on record as -17.1%.

As to `Cn1cnc2cc(C(=O)NS(=O)(=O)c3ccc(F)cc3)ccc21`, the INHIBITION is listed as 28.4%.

Regarding `Cc1cc(CN2C[C@H](N3CCOCC3)[C@@H]3OCCC[C@@H]32)oc1C`, the INHIBITION is reported as 26.4%.

On to `O=C1CC(N(C(=O)c2ccc(Cl)c(Cl)c2)C2CC2)C(=O)N1` (stereo not given), for which the INHIBITION is 31.8%.

For the compound `Cc1nn2c(N3CCCC(C(N)=O)C3)cc(-c3ccccc3)nc2c1C` (stereo not given), the INHIBITION is -32.2%.

As to `CCOc1ccc(Oc2cc(CN)ccn2)cc1`, the INHIBITION amounted to -5.69%.

Take `CC(C)CC(=O)N1CC[C@@H]2CN(Cc3cccnc3)S(=O)(=O)[C@@H]2CC1`: the INHIBITION is listed as 42.1%.

For `O=C(c1ccco1)N1CCc2ncnc(Oc3cccnc3)c2CC1`, the INHIBITION is reported as 29%.

As for `CCCc1nnc(N2CC[C@@](O)(C3CCOCC3)[C@H](C)C2)s1`, the INHIBITION amounted to 60.3%.

In the case of `COCC1CN(C(=O)COc2ccccc2)Cc2cn(C)nc21` (stereo not given), the INHIBITION worked out at 11.5%.

On to `OC1(CN2CCCCC2)CCN(c2ccc(C(F)(F)F)cn2)C1` (stereo not given), for which the INHIBITION is 59.4%.

Consider `CCc1ccc(CCC(=O)NCc2nnc[nH]2)cc1`, for which the INHIBITION was 24.5%.

On to `Cc1ncc(CNC(=O)NCc2c(F)cccc2OC(F)F)s1`, for which the INHIBITION was determined as 10.7%.

`O=c1ccc2c([nH]1)CCC(NCc1ccncc1)C2` (stereo not given): the INHIBITION is listed as 11.5%.

On to `CCn1cnnc1CNC(=O)c1ccc(Br)cc1F`, for which the INHIBITION is listed as 56.5%.

For the compound `COc1ccccc1CC(=O)NC(C)c1nc2cccnc2n1C(C)C` (stereo not given), the INHIBITION is -29.8%.

On to `NC1CCN(C(=O)c2cnc(Cc3c(Cl)cccc3Cl)nc2O)C1` (stereo not given), for which the INHIBITION was 51.3%.

Turning to `COc1ccc(N2CCN(CC(O)c3ccc(C)cc3C)CC2)cc1` (stereo not given), the INHIBITION amounted to 41.6%.

As for `CCO[C@@H]1C[C@H]2CN(Cc3ccc(C)o3)CCN2C1`, the INHIBITION was determined as -37.9%.

Turning to `Cc1nn(CC(=O)O)c2nccc(-c3ccc(F)cc3)c12`, the INHIBITION is listed as 39.5%.

Turning to `O=C(NCCNC(=O)c1ccc(Cl)cc1)NCCn1cccc1`, the INHIBITION is on record as -11.9%.

Take `CCOc1cc(CNCC2CN(C3CC3)CCO2)ccc1OC` (stereo not given): the INHIBITION was determined as 22.3%.

`Cc1cccc(CN2C(=O)CO[C@@H]3CN(Cc4nccn4C)C[C@H]32)c1`: the INHIBITION turned out to be 36.1%.

With `CCNC(=O)N1CCC(NC(=O)NCCc2cc(F)cc(F)c2)C1` (stereo not given), the INHIBITION came out at 57.3%.

Regarding `Cc1ccc(CN2CCC(O)(Cn3nc(-c4cccs4)oc3=O)CC2)o1`, the INHIBITION is 14.6%.

Turning to `CSc1ccc(NC(=O)Cn2cc(N)cn2)cc1`, the INHIBITION is recorded as -15%.

With `COc1ccc(C(=O)Nc2cccc(C(N)=O)c2)c(OC)n1`, the INHIBITION was -26.1%.
